# Source: PubChem BioAssay (National Center for Advancing Translational Sciences (NCATS))
# DT40 TDP1 no CPT = qHTS for Inhibitors of human tyrosyl-DNA phosphodiesterase 1 (TDP1): qHTS in cells in absence of CPT; DT40 Tdp1-/- hTDP1 cells, no CPT, ATP luminescence, 48 h; Potency, µM (top dose mostly 46.2 µM), inactives show at the highest dose activity change, negative = growth inhibition, most hits filed as inhibitors; 420,000 compounds, 15% hits; AID 686978, 2013; note: % is set by controls: 0 for no effect and ±100 for the full control effect; nearly all actives have a fitted effect of over 55% in size
#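 No-CPT arm: Tdp1-/-;hTDP1 DT40 cells (400/well) plus compounds, incubated ≥48 hr at 37 °C. Readout CellTiter-Glo luminescence.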
# ATXN2 expr inh = reduces ATXN2 reporter expression in HEK-293 cells; HEK-293 ATXN2-luciferase reporter, luminescence, 24 h; Potency, µM (titrated, usually from 57 µM), inactives show at the highest dose activity change, negative = inhibition, most hits filed as inhibitors; 360,000 compounds, 0.72% hits; note: % is set by controls: 0 for no effect and ±100 for the full control effect; nearly all actives have a fitted effect of over 55% in size
#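 ATXN2-luciferase reporter cells (luciferase flanked by upstream and downstream ATXN2 gene portions) were treated 24 h at 37 °C with compounds at up to 57 uM. SteadyGlo luminescence gave expression; GF-AFC fluorescence gave viability.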
# HepG2 viability = counter-screen for TGF-b inhibitors: cytotoxicity in HepG2 cells | AID 588856 | 410,000 compounds, 0.76% hits | Potency, µM (titrated, usually from 46.1 µM), for the others: at the highest dose activity change, negative = cytotoxicity, actives largely listed as cytotoxic | HepG2 CAGA-GFP viability, ATP luminescence, 18 h
#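 HepG2 CAGA-GFP cells (1000/well, DMEM with 1% FBS) received compound, then TGF-beta at 500 pg/mL final, and were incubated 18 hours at 37 degrees C. Viability was read by CellTiter-Glo luminescence. Media-only wells were set as complete cell-killing and DMSO as no toxicity.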
# TGFb SMAD3 inh = blocks TGF-b signaling; AID 588855; HepG2 CAGA-GFP TGF-b/SMAD3 reporter, GFP fluorescence, 18 h; TGF-beta stimulated, 500 pg/mL final; 410,000 compounds, 1.2% hits; Potency, µM (titrated, usually from 46.1 µM), without a hit: top-dose activity, negative = inhibition, actives largely listed as inhibitors; note: % is set by controls: 0 for no effect and ±100 for the full control effect; nearly all actives have a fitted effect of over 65% in size
#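 First, reporter cells (HEPG2 CAGA-GFP) rested 2 h at 37 degrees C. Next, compounds were pinned in and TGF-beta added to 500 pg/mL final. After 18 h, GFP was imaged per cell and summed per well.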
# S2 tox = cell viability loss in ATXN counter-screen; S2 cells (HEK-293 line with an ATXN2-luciferase reporter) viability, CellTiter-Fluor protease fluorescence, 24 h; 400,000 compounds, 0.49% hits; Potency, µM (titrated, usually from 56.7 µM), actives largely listed as cytotoxic; note: nearly all actives have a fitted effect of over 40% in size
# DT40 TDP1 CPT = growth inhibition of DT40 Tdp1-/-;hTDP1 cells with camptothecin (screen for TDP1 inhibitors) | chicken DT40 Tdp1-/-;hTDP1 cells + 20 nM CPT, ATP luminescence, 48 h | Potency, µM (series often up to 46.2 µM), for the others: top-dose activity change, negative = growth inhibition, usual class: inhibitors | 420,000 compounds, 12% hits; note: % is set by controls: 0 for no effect and ±100 for the full control effect; nearly all actives have a fitted effect of over 55% in size
#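 Chicken DT40 Tdp1-/- cells complemented with human TDP1, 400 cells/well, exposed to compounds plus 20 nM camptothecin for at least 48 h at 37 C; viability read as ATP content by CellTiter-Glo luminescence.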
# An asterisk follows results filed as active; i = inactive; ? = inconclusive; . = no result shown; [ ] = dose if it differs, or a comment. Hits are enriched below; roughly 17% of the tested compounds scored in any of these assays. Calls come from the whole dose curve; as a rule, active = well fitted curve in the direction sought with a large enough effect; inconclusive = small, poorly fitted or top-dose-only effect, or another doubt; inactive = no such curve, though single readings can be large; an effect the other way counts as inactive or inconclusive. Potency is the fitted concentration of half-maximal effect.
SMILES,DT40 TDP1 no CPT,ATXN2 expr inh,HepG2 viability,TGFb SMAD3 inh,S2 tox,DT40 TDP1 CPT
Cc1cc2c(cc1S(=O)(=O)N(C)CC(=O)Nc1cccc(C#N)c1)OCC(=O)N2,-18%,10%,1%,1%,i,4%
COc1ccc(OC)c(/C=C/c2ccnc3ccccc23)c1,4.6µM*,-39%,-76%,?,i,3.7µM*
CN(C)C(CNC(=S)Nc1ccc(F)cc1)c1cccnc1 (configuration not stated),-17%,-1%,-8%,6%,i,0%
CCOC(=O)C1(CCOc2ccccc2)CCN(Cc2ccc(OC)c(O)c2)CC1,?,-14%,-37%,-10%,i,16µM*
O=C(O)CCC(=O)c1ccc2c(c1)OCCO2,-2%,17%,1%,-6%,i,-13%
COc1cccc(N2CCN(CC(=O)NCc3ccccc3)CC2)c1,1%,-4%,-41%,-15%,i,4%
Cc1cc(NS(C)(=O)=O)c(=O)n(Cc2cccc(F)c2)c1,2%,5%,-3%,-4%,i,1%
CC(C#N)Sc1nnc(Nc2ccccc2)s1 (configuration not stated),18µM*,5%,-5%,-6%,i,-106%
CCc1nc(-c2ccc(C)c(S(=O)(=O)N3CCN(c4ccc(C(C)=O)cc4)CC3)c2)no1,7.3µM*,-8%,-21%,?,i,13µM*
CCn1nc(C)c(CNC(=O)c2cc(COc3ccccc3SC)on2)c1C,?,-34%,0%,-21%,i,21µM*
COc1cc(NC(=O)c2ccc(Br)o2)ccc1NC(=O)C(C)C,-17%,8%,-1%,-9%,i,-8%
CCOC(=O)c1cc(S(=O)(=O)NCCc2ccccc2)cn1C,-24%,-8%,-6%,-25%,i,24%
N#Cc1cnc2c(-c3ccccc3)c(-c3ccccc3)nn2c1N,18µM*,-4%,8%,?,i,23µM*
CCOc1ccccc1CNc1ncnc2onc(-c3ccc(F)cc3)c12,23µM*,1%,-7%,3%,i,16µM*
CCc1ccc(-n2c(SCc3cccc(F)c3)nc3[nH]ncc3c2=O)cc1,16µM*,?,20µM*,?,?,21µM*
CCN1CCN(c2ncc(C(=O)Nc3cc(Cl)ccc3OC)c3ccccc23)CC1,?,-22%,-33%,?,i,?
COc1cc(C(=O)O)c([N+](=O)[O-])c(OC)c1OC,10%,-16%,35%,26%,i,0%
Cn1c(=O)c2c(nc(N3CCCCCC3)n2CCSc2nc3ccccc3o2)n(C)c1=O,23µM*,-7%,-2%,0%,i,7.3µM*
Cn1c(/C(C#N)=C(\O)COc2ccc3ccccc3c2)nc2ccccc21,26µM*,6%,7%,34%,i,?
COc1ccc(CCNC(=O)CSCc2ccc(Cl)cc2)cc1OC,?,-8%,-21%,?,i,?
COc1cc2[nH]c(=S)n(C3CCN(Cc4ccccc4)CC3)c(=O)c2cc1OC,18µM*,-21%,-4%,-7%,i,?
CCc1nc2ccc(C(=O)NCCC(C)C)cn2c1N(CCN(C)C)CC1CC1,-6%,-2%,-12%,19%,i,-9%
COC(=O)C12CC3CC(C1)CC(n1cnc(Cl)n1)(C3)C2,-16%,-6%,0%,10%,?,?
COc1ccc(CN(Cc2cc3cc4c(cc3[nH]c2=O)OCO4)C(=O)NC2CCCCC2)cc1,23µM*,-15%,-9%,-5%,i,18µM*
COc1cc(NC(=O)c2ccc(-c3cccnc3)c3ccoc23)cc(OC)c1OC,6.5µM*,-24%,-31%,8%,i,13µM*
SMILES,DT40 TDP1 no CPT,ATXN2 expr inh,HepG2 viability,TGFb SMAD3 inh,S2 tox,DT40 TDP1 CPT
CCc1ccc(S(=O)(=O)c2nnn3c2nc(NCCc2ccccc2)c2sccc23)cc1,?,.,-12%,-20%,.,?
CC(C)(C)CC(=O)NCC(c1ccc2c(c1)OCO2)N1CCOCC1 (configuration not stated),-4%,-2%,-3%,-9%,i,3%
CC(OC(=O)c1cccnc1Cl)C(=O)Nc1ccc(S(N)(=O)=O)cc1 (configuration not stated),0%,-35%,-9%,8%,?,4%
O=C(CCN1C(=O)S/C(=C/c2ccc(Cl)cc2)C1=O)N1CCOCC1,16µM*,-1%,14%,?,i,12µM*
COCCNC(=O)c1cc(-c2ccccc2C)n(CC2CC(c3cccc([N+](=O)[O-])c3)=NO2)n1 (configuration not stated),?,-11%,-9%,-1%,i,?
Cc1cccc(CC(=O)NCCc2csc(-c3ccc(C(F)(F)F)cc3)n2)c1,15µM*,.,-103%,0%,.,16µM*
Cc1oc(-c2cccc(Br)c2)nc1CN1CCC(C(=O)NCc2ccccc2)CC1,?,.,-12%,0%,.,18µM*
COc1ccc(-c2cc(C3CC3)nc(SCC(=O)c3cccs3)c2C#N)cc1,12µM*,-23%,-5%,14%,i,?
Cn1nc(C(F)(F)F)c(C(=O)Nc2ccc(F)cc2F)c1Sc1ccc(Cl)cc1,-29%,-10%,-37%,-1%,i,-24%
Cc1cc(NC(=O)Nc2nnc(N3CCCCCC3)s2)ccc1Br,?,-2%,1%,-6%,i,?
COCCNc1nc(Nc2ccc(C)cc2C)c2sc(-c3ccccc3)cc2n1,18µM*,-19%,-16%,-26%,?,26µM*
O=C(CSc1nc(-c2ccccc2)cc(=O)[nH]1)N1CCc2ccccc21,16µM*,2%,-84%,-1%,i,21µM*
COc1cccc(CNC(=O)[C@@H](C)N2C(=O)N3CCc4c([nH]c5ccc(OC)cc45)C3(C)C2=O)c1 (some centres not stated),16µM*,-2%,-6%,?,i,15µM*
Cc1c(Cl)cccc1-n1c(SCC(=O)NCc2ccccc2Cl)nnc1-c1ccncc1,?,-5%,-8%,-28%,i,14µM*
